# Assay outcomes: PubChem BioAssay, National Center for Advancing Translational Sciences (NCATS)
# VP16 counter = inhibits Gal4-VP16 luciferase reporter, ROR gamma counter-screen; Drosophila S2 Gal4-VP16 UAS-luciferase, luminescence, 20 h; 310,000 compounds, 3.5% hits; Potency, µM (highest dose often 53.6 µM), for inactives: top-dose activity, negative = inhibition, hits mostly inhibitors;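 also: Gal4-VP16 expression switched on by copper sulfate through the metallothionein promoter; nearly all actives have a fitted effect of over 50% in size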
# ALDH1A1 block = inhibitors of human aldehyde dehydrogenase 1A1. Potency, µM (top dose mostly 75.3 µM), for the others: at the highest dose activity, negative = inhibition, most hits filed as inhibitors. AID 1030. Purified ALDH1A1, NADH fluorescence, propionaldehyde substrate. 220,000 compounds, 7.3% hits; active = well fitted inhibition curve with a large enough effect, not every such curve was filed as active; inconclusive = small, poorly fitted or top-dose-only effect, or another doubt; inactive = no such curve, though single readings can be large or run the other way;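 also: plate controls were no enzyme wells and a reference inhibitor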
# PLK1 PBD block = PLK1 (human) polo-box domain binding inhibition. P53350. Plk1 PBD binding of FITC phosphopeptide, fluorescence polarization. Potency, µM, for inactives: max response, negative = inhibition, most hits filed as inhibitors. 360,000 compounds, 2.8% hits. AID 720504; also: series mostly up to about 57 µM; nearly all actives have a fitted effect of over 65% in size
# Sfp PPTase inh = inhibitors of Bacillus subtilis Sfp phosphopantetheinyl transferase; Q9F4F7; Biochemical Sfp PPTase activity, qHTS; Potency, µM, for the others: largest response in the series, negative = inhibition, hits mostly inhibitors; 310,000 compounds, 3.5% hits;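 also: the enzyme is Sfp with the accession as filed and its product quenches rhodamine fluorescence; 0% = enzyme reaction without inhibitor and -100% = no enzyme wells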
#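 Fluorescence-quenching assay with 15 nM Sfp, 5 uM rhodamine-CoA and 12.5 uM BHQ-2-labelled ybbR peptide in pH 7.6 Hepes/MgCl2 buffer. Enzyme was pre-incubated with compound for 15 min at room temperature. Rate was taken from the 30-min fluorescence change (525/598 nm).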
# RORgamma inh = blocks mouse ROR gamma transcriptional activity; 310,000 compounds, 5.4% hits; Drosophila S2 Gal4-RORgamma UAS-luciferase reporter, 20 h; Potency, µM (titrated, usually from 53.6 µM), for inactives: top-dose activity change, negative = inhibition, usual class: inhibitors; P51450; AID 2551; also: nearly all actives have a fitted effect of over 60% in size
# Target sequence (P51450 whole entry, looked up, the tested form may be a part): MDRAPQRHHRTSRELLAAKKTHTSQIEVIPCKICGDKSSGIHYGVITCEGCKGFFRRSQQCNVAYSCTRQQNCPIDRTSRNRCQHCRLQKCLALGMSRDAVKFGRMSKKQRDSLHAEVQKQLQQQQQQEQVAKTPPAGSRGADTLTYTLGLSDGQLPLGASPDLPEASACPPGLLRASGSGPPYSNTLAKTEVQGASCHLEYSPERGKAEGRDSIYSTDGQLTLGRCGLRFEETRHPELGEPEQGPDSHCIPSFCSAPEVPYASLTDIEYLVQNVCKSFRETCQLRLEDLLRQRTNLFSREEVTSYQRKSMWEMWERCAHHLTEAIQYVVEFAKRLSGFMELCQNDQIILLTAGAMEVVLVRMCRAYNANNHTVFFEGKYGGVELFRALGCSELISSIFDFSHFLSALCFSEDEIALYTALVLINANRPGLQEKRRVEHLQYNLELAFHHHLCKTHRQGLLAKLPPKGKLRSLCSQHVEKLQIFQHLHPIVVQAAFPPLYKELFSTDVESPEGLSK
#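 Luciferase reporter read in Schneider cells carrying Gal4-RORγ (mouse) and UAS-Photinus luciferase; cells given compound 1 h before 700 uM copper sulfate induction, then incubated 20 h at ambient temperature.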
# * = called active by the depositor; ? = inconclusive; nt = no result given; ! = repeats disagree; [ ] = dose if it differs, or a comment. A selection: hits, their analogues and other compounds. The true share with any hit is near 12%. Unless noted, calls follow the shape of the dose curve; as a rule, active = well fitted curve in the direction sought with a large enough effect; inconclusive = small, poorly fitted or top-dose-only effect, or another doubt; inactive = no such curve, though single readings can be large; an effect the other way counts as inactive or inconclusive. Unless noted, % is scaled to controls: 0 for no effect and ±100 for the full control effect; potency is read from the fitted curve at half-maximal effect.
SMILES,VP16 counter,ALDH1A1 block,PLK1 PBD block,Sfp PPTase inh,RORgamma inh
Cc1noc(C)c1/C=N/Nc1ccccn1,?,2%,-8%,-7%,?
COc1ccc(NC(=O)COC(=O)CN2C(=O)c3ccccc3C2=O)cc1,nt,nt,-8%,nt,nt
Cc1ccc(NC(=S)Nc2ccc(S(=O)(=O)Nc3ncccn3)cc2)c(C)c1,-19%,12%,-9%,-3%,13µM*
COC(=O)[C@@]12C[C@@H](CC(=O)N3CCSCC3)C(=O)N(Cc3ccco3)C1=CCC(C)(C)C2,nt,nt,-12%,nt,nt
CCc1ccc(CNC(=O)c2nn(C)c3c2CS(=O)(=O)c2ccccc2-3)cc1,-15%,nt,-12%,-7%,25%
CCN1CCN(C(=S)NC(=O)/C=C/c2cccs2)CC1,?,-1%,-1%,-9%,3.2µM*
Cn1c(-c2ccsc2)c(-c2cccs2)c2cc(Br)ccc21,nt,nt,2%,nt,nt
COc1ccc(C2=CC(=O)N(Nc3ccccc3)C2=O)cc1,11µM*,-5%,-25%,-4%,?
COc1ccccc1CNC(=O)C1CCC(CNS(=O)(=O)c2ccc(C)cc2)CC1 (stereo unspecified),-4%,nt,-9%,10%,-38%
Cc1cc(OCCn2cnc3ccccc3c2=O)cc(C(C)C)c1,?,-4%,21µM*,6%,-6%
CC(C)(C)c1nnc2sc(SCC(=O)c3ccccc3)nn2c1=O,nt,?,-14%,-14%,2%[0.365 µM]
COC(=O)c1c(NC(=O)c2ccco2)sc2c1CCC2,-3%,?,-14%,-4%,44%
CCCc1cc2c(n1CCc1ccc(Cl)cc1)C(C)C1CN(C(=O)c3ccccc3)C(C)(C(=O)OC)C21 (stereo unspecified),-2%,-11%,nt,1%,4%
N#C/C(=N\Nc1ccc(S(=O)(=O)N2CCOCC2)cc1)C(N)=S,-2%,3.2µM*,?,45µM*,?
CCN1C/C(=C/c2ccc(OC)c(O)c2)C(=O)/C(=C/c2ccc(OC)c(O)c2)C1,?,1%,3%,-6%,6.3µM*
O=C(N/N=C/C=C/c1ccccc1)c1cc2c(ccc3ccccc32)o1,?,?,-21%,5%,7.1µM*
Cn1ncc2c(NNC(=O)c3ccc(Cl)c(Cl)c3)ncnc21,1.1µM*,1%,1%,7%,0.32µM*
COC1=C(Nc2ccc(C)cc2)C(=O)c2ccccc2C1=O,-8%,5µM*,-11%,-26%,10%
CCOC(=O)CSC1=C(C#N)C(=O)NC(c2ccc(OC)cc2)S1 (stereo unspecified),2%,20µM*,12µM*,45µM*,-30%
c1cncc(-c2ccc3ncnc(NC4CCNCC4)c3c2)c1,-1%,-6%,nt,15%,-20%
N#CCCN(C(=O)c1ccc2c(=O)n3c(nc2c1)CCCCC3)c1ccccc1,-2%,nt,24µM*,22%,9%
CCSc1nnc(NC(=O)c2cccc(S(=O)(=O)N(C)c3ccc(C)cc3)c2)s1,?,2%,-24%,30%,16µM*
Cc1cc(OCC(=O)Nc2ccncc2)ccc1Cl,11µM*,nt,-7%,5%,?
CN1c2ccccc2-c2nc3ccccc3n2C1c1ccncc1 (stereo unspecified),9%,-8%,-5%,7%,-30%
Cc1cc(C(=O)O)ccc1-c1ccc(/C=C2\NC(=O)N(Cc3ccccc3Cl)C2=O)o1,-19%,0%,17µM*,13µM*,9%
SMILES,VP16 counter,ALDH1A1 block,PLK1 PBD block,Sfp PPTase inh,RORgamma inh
Cn1c(CN2CCCCC2)nc2cc([N+](=O)[O-])ccc21,3%,11µM*,-9%,-1%,2%
CCc1cccc(CC)c1NC(=S)/C(=C(\[O-])c1ccc(Cl)s1)[n+]1ccccc1,-7%,0%,-17%,-15%,?
CCN(CC)c1ccc(/C=N/NS(=O)(=O)c2ccc(CNC(C)=O)cc2)cc1,0%,?,2%,-7%,15%[10 µM]
COc1ccc(Nc2nc3ccccc3n2C)cc1,7%,nt,-6%,16%,-22%
COc1cccc(-n2nnnc2SCC(=O)Nc2nc3c(s2)CCCC3)c1,8.9µM*,?,-2%,12%,3.2µM*
CSc1nc(S(C)(=O)=O)nc2[nH]c(=O)[nH]c12,nt,nt,-7%,nt,nt
CCCSC(=S)c1c(C)[nH]n(-c2ccccc2)c1=O,0.79µM*,-16%,-20%,-3%,0.32µM*
CCCCCCOC(=O)C1(O)CC2OC1(C)n1c3ccccc3c3c4c(c5c6ccccc6n2c5c31)C(=O)NC4 (stereo unspecified),5%[1.91 µM],-3%,nt,17%,-6%[1.91 µM]
O=C(CC1=NCCNC(c2ccccc2)C1)c1ccccc1O (stereo unspecified),-5%,18µM*,-11%,11%,-29%
CCCNC(=O)C1(C)CCCN(Cc2cccc(Oc3ccccc3)c2)C1 (stereo unspecified),nt,nt,1%,nt,nt
COc1ccc(N2CCN(C(=S)Nc3ccccc3)CC2)cc1,?,nt,8%,18%,13µM*
COCCNC(=S)c1ccc(Br)cc1,-6%,8.9µM*,11µM*,45µM*,8%
Cn1c(-c2ccccc2)c(C(=O)CCl)c2ccccc21,?,4µM*,?,-28%,7.1µM*
Cc1ccc(-n2c(=O)c3cc4c(=O)n(-c5ccc(C)c(C)c5)c(=O)c4c(C(=O)c4ccc(C(=O)O)cc4)c3c2=O)cc1C,-2%,nt,30µM*,-22%,6%
Cc1c(F)c(N2CCNC(C)C2)cc2c1c(=O)c(C(=O)O)cn2C1CC1 (stereo unspecified),1%,nt,nt,16%,8%
CCOCCCNC(=O)c1c[nH]c2ccc(OCC)cc2c1=O,1%,nt,30µM*,15%,22%
S=C(CN1CCCC1=S)N1CCOCC1,nt,nt,-15%,nt,nt
COc1ccc(N(CC(=O)NCCSCc2ccc(Cl)cc2)S(C)(=O)=O)cc1Cl,-4%,nt,9%,19%,?
COc1cccc(-c2csc(NC(=O)Oc3ccccc3)n2)c1,-1%,?,-21%,-2%,-10%
Cc1ccc(Cl)cc1NC(=S)Nn1cnnc1,?,nt,11µM*,11%,13µM*
CCC1=NN2C(=N)/C(=C\c3cccn3-c3cccc(Cl)c3)C(=O)N=C2S1,7%,1.8µM*,?,-13%,11µM*
O=c1cc(-c2ccc(O)cc2)oc2cc(O[C@@H]3O[C@H](CO)[C@H](O)[C@H](O)[C@H]3O)cc(O)c12,-17%,nt,nt,6%,1%
CCOC(=O)NC1(NC2CCCCC2)Oc2ccccc2O1,11%,?,-4%,56µM*,?
CCOC(=O)CSc1nc(C)cc(C)c1C(N)=O,-7%,7%,-1%,16%,-5%
Cc1cccc(-c2cc(=O)c3cc(Br)ccc3o2)c1,10%,-1%,nt,79µM*,0%
COc1ccc(/C=N/NC(=O)c2ccc(NC(=O)C3CCCCC3)cc2)cc1O,?,nt,-11%,79µM*,?
O=C1/C(=C\c2ccc(Br)cc2)SC(=S)N1NS(=O)(=O)c1ccccc1,2%,nt,21µM*,-17%,-7%
CCCCn1nnnc1C(c1ccccc1)N1CCN(c2ccc(F)cc2)CC1 (stereo unspecified),nt,nt,1%,nt,nt
Cc1ccc(Nc2nc(C(=O)NCc3ccco3)cs2)cc1,7%,5%,0%,-20%,31%[10 µM]
